Experimental data taken from PubChem BioAssay (NCI).
About 79,000 compounds went through this panel and 15% of them were active in at least one assay; those are over-represented in the sample as a whole. Active and inactive are the calls of the source. Rule as the data show it: active = growth inhibition above about 70%; inactive = the rest.

Tests used:
[1] = NCI Yeast Anticancer Drug Screen. Data for the wt1 strain (AID 149);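 also: 0% = growth of vehicle-treated wt1 cultures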; conditions: S. cerevisiae wt1 strain (SPY 50644) growth inhibition, stronger effect = higher value
Procedure, shortened: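 Readout: yeast growth inhibition, normalised to vehicle controls, in the wt1 strain exposed to test compounds.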

[2] = NCI Yeast Anticancer Drug Screen. Data for the rad50EPP+ strain (AID 151);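 also: 0% = growth of vehicle-treated control cultures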; conditions: S. cerevisiae rad50 mutant strain, stronger effect = higher value
Procedure, shortened: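 One strain with a rad50 alteration (rad50EPP+) was compound-treated, its growth then compared to that of vehicle controls.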

[3] = NCI Yeast Anticancer Drug Screen. Data for the mgt1 strain (AID 153); conditions: S. cerevisiae mgt1 mutant growth inhibition, stronger effect = higher value
Procedure, shortened: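 After exposure of the mgt1 yeast mutant to compound, growth was measured and reported as inhibition compared with vehicle controls.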

[4] = NCI Yeast Anticancer Drug Screen. Data for the rad50 strain (AID 155);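 also: 0% = growth of vehicle-only cultures of the same strain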; conditions: S. cerevisiae rad50 strain growth inhibition, stronger effect = higher value
Procedure, shortened: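 Compounds were tested on a yeast strain with an engineered DNA damage repair alteration; the reported value is growth inhibition normalised to vehicle treatment.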

[5] = NCI Yeast Anticancer Drug Screen. Data for the mec2-1 strain (AID 157); conditions: S. cerevisiae mec2-1 strain, stronger effect = higher value
Procedure, shortened: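 Test agents were screened against the mec2-1 yeast strain, with defined DNA repair or cell cycle alteration. Growth was scored as inhibition against vehicle-only controls.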

[6] = NCI Yeast Anticancer Drug Screen. Data for the rad14 strain (AID 159);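 also: 0% = growth of vehicle-treated control cultures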; conditions: S. cerevisiae rad14 strain growth inhibition, stronger effect = higher value
Procedure, shortened: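 Compound-treated yeast with a defined DNA-repair lesion; growth inhibition normalised to vehicle-treated cultures.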

[7] = NCI Yeast Anticancer Drug Screen. Data for the sgs1 mgt1 strain (AID 161);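 also: 0% = growth of cultures given vehicle only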; conditions: S. cerevisiae sgs1 mgt1 strain, stronger effect = higher value
Procedure, shortened: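 Test agents were incubated with a DNA-repair-mutant yeast strain. Growth was then read and compared against vehicle-treated controls.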

[8] = NCI Yeast Anticancer Drug Screen. Data for the CLN2oe strain (AID 163);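 also: 0% = growth of vehicle-only control cultures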; conditions: S. cerevisiae CLN2oe strain, stronger effect = higher value
Procedure, shortened: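 Here, growth inhibition in a cell-cycle-altered yeast strain after compound exposure was quantified against vehicle control growth.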

[9] = NCI Yeast Anticancer Drug Screen. Data for the cln2 rad14 strain (AID 165);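 also: 0% = growth equal to vehicle treated cultures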; conditions: S. cerevisiae cln2 rad14 strain, stronger effect = higher value
Procedure, shortened: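 Growth of compound-exposed yeast (cln2 rad14 genotype) measured and expressed as inhibition relative to vehicle.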

[10] = NCI Yeast Anticancer Drug Screen. Data for the bub3 strain (AID 167); conditions: S. cerevisiae bub3 mutant strain, stronger effect = higher value
Procedure, shortened: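 Growth of a checkpoint-deficient yeast mutant is measured after compound exposure. Values represent inhibition relative to vehicle.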

[11] = NCI Yeast Anticancer Drug Screen. Data for the wt2 strain (AID 169);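 also: 0% = growth of vehicle-treated yeast cultures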; conditions: S. cerevisiae wt2 strain growth inhibition, stronger effect = higher value
Procedure, shortened: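 Genetically defined yeast strains from a DNA-repair/cell-cycle panel were used. Compound-exposed yeast growth was measured, and the inhibition was calculated relative to vehicle treatment.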

[12] = NCI Yeast Anticancer Drug Screen. Data for the sgs1 strain (AID 173);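 also: 0% = growth of vehicle-only control cultures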; conditions: S. cerevisiae sgs1 mutant, stronger effect = higher value
Procedure, shortened: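 Relative growth inhibition, referenced to vehicle, was determined in a yeast strain with a defined alteration affecting DNA damage repair or cell cycle control after compound exposure.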

[13] = NCI Yeast Anticancer Drug Screen. Data for the mlh1 rad18 strain (AID 175); conditions: S. cerevisiae mlh1 rad18 strain growth inhibition, stronger effect = higher value
Procedure, shortened: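 In this whole-cell yeast screen, a strain with altered DNA damage repair is challenged with compound, and its growth is measured against matched vehicle-treated controls.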

[14] = NCI Yeast Anticancer Drug Screen. Data for the rad18 strain (AID 177); conditions: S. cerevisiae rad18 mutant growth inhibition, stronger effect = higher value
Procedure, shortened: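 Screen uses a yeast strain with a defined lesion in DNA damage repair; compound effect is read as loss of growth compared to untreated vehicle cultures.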

[15] = NCI Yeast Anticancer Drug Screen. Data for the mlh1 strain (AID 171);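 also: 0% = growth of vehicle-treated control cultures of the same strain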; conditions: S. cerevisiae mlh1 strain growth inhibition, stronger effect = higher value
Procedure, shortened: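 Here the genetically defined yeast mutant is grown with each compound, and the extent to which its growth falls below that of vehicle-exposed cells is reported.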

[16] = at 5.0 µM (retest, dose inferred, filed as 0.5)
[17] = at 50.0 µM (retest, dose inferred, filed as 5.0)

Measured: growth inhibition

O=C1c2ccccc2C(=O)C(Cl)C1Cl (stereo unspecified)
active: [1]; at 11.0 µM 72% | [1]; at 33.0 µM 99% | [1]; at 100.0 µM 99% | [2]; at 11.0 µM 98% | [2]; at 33.0 µM 99% | [2]; at 100.0 µM 98% | [3]; at 11.0 µM 99% | [3]; at 33.0 µM 99% | [3]; at 100.0 µM 99% | [4]; at 11.0 µM 98% | [4]; at 33.0 µM 99% | [4]; [17] 99% | [4]; at 50.0 µM 99.2% | [4]; at 100.0 µM 99% | [5]; at 11.0 µM 90% | [5]; at 33.0 µM 99% | [5]; [17] 99% | [5]; at 50.0 µM 99.4% | [5]; at 100.0 µM 99% | [6]; at 11.0 µM 92% | [6]; at 33.0 µM 99% | [6]; at 100.0 µM 99% | [7]; [17] 99% | [7]; at 50.0 µM 99.5% | [8]; at 11.0 µM 71% | [8]; at 33.0 µM 99% | [8]; at 100.0 µM 98% | [9]; [17] 99% | [9]; at 50.0 µM 99.1% | [10]; [16] 88% | [10]; at 11.0 µM 98% | [10]; at 33.0 µM 99% | [10]; [17] 99% | [10]; at 50.0 µM 99.3% | [10]; at 100.0 µM 99% | [11]; at 11.0 µM 82% | [11]; at 33.0 µM 99% | [11]; at 100.0 µM 99% | [12]; at 11.0 µM 89% | [12]; at 33.0 µM 99% | [12]; at 100.0 µM 99% | [13]; [17] 99% | [13]; at 50.0 µM 99.3% | [14]; at 11.0 µM 91% | [14]; at 33.0 µM 99% | [14]; at 100.0 µM 99%
inactive: [1]; at 1.2 µM 7% | [1]; at 3.7 µM 18% | [2]; at 1.2 µM 7% | [2]; at 3.7 µM 36% | [3]; at 1.2 µM 7% | [3]; at 3.7 µM 13% | [4]; at 1.2 µM 5% | [4]; at 3.7 µM 36% | [4]; [16] 29% | [5]; at 1.2 µM 9% | [5]; at 3.7 µM 22% | [5]; [16] 34% | [6]; at 1.2 µM 7% | [6]; at 3.7 µM 18% | [7]; [16] 33% | [8]; at 1.2 µM 4% | [8]; at 3.7 µM 10% | [9]; [16] 10% | [10]; at 1.2 µM 13% | [10]; at 3.7 µM 35% | [11]; at 1.2 µM 9% | [11]; at 3.7 µM 24% | [12]; at 1.2 µM 4% | [12]; at 3.7 µM 15% | [13]; [16] 21% | [14]; at 1.2 µM 1% | [14]; at 3.7 µM 10%

C/C(=N\N=C(N)N)C(CN1CCOCC1)C(c1ccccc1)c1c(O)c2ccccc2oc1=O (stereo unspecified)
inactive: [1]; at 1.2 µM 2% | [1]; at 3.7 µM -2% | [1]; at 11.0 µM -3% | [1]; at 33.0 µM 3% | [1]; at 100.0 µM 42% | [2]; at 1.2 µM -6% | [2]; at 3.7 µM -3% | [2]; at 11.0 µM -6% | [2]; at 33.0 µM -3% | [2]; at 100.0 µM 10% | [3]; at 1.2 µM 1% | [3]; at 3.7 µM -2% | [3]; at 11.0 µM 0% | [3]; at 33.0 µM 37% | [3]; at 100.0 µM 48% | [4]; at 1.2 µM 3% | [4]; at 3.7 µM 5% | [4]; at 11.0 µM -15% | [4]; at 33.0 µM 21% | [5]; at 1.2 µM 1% | [5]; at 3.7 µM 1% | [5]; [16] 59% | [5]; at 11.0 µM -3% | [5]; at 33.0 µM 8% | [5]; [17] 59% | [5]; at 100.0 µM 51% | [6]; at 1.2 µM 4% | [6]; at 3.7 µM 1% | [6]; at 11.0 µM -2% | [6]; at 33.0 µM 6% | [9]; [16] 7% | [9]; [17] 7% | [10]; at 1.2 µM 5% | [10]; at 3.7 µM 4% | [10]; [16] 31% | [10]; at 11.0 µM 18% | [10]; at 33.0 µM 47% | [10]; [17] 31% | [10]; at 100.0 µM 43% | [15]; at 1.2 µM -2% | [15]; at 3.7 µM -8% | [15]; at 11.0 µM -7% | [15]; at 33.0 µM 40% | [12]; at 1.2 µM -1% | [12]; at 3.7 µM -3% | [12]; at 11.0 µM 0% | [12]; at 33.0 µM 42% | [13]; [16] 57% | [13]; [17] 57% | [13]; at 50.0 µM 49.2% | [14]; at 1.2 µM -3% | [14]; at 3.7 µM -9% | [14]; at 11.0 µM -12% | [14]; at 33.0 µM 13%
active: [4]; [16] 78% | [4]; [17] 78% | [4]; at 50.0 µM 86.5% | [4]; at 100.0 µM 94% | [5]; at 50.0 µM 80.7% | [6]; at 100.0 µM 93% | [7]; [16] 88% | [7]; [17] 88% | [7]; at 50.0 µM 86% | [9]; at 50.0 µM 85.5% | [10]; at 50.0 µM 77.8% | [15]; at 100.0 µM 96% | [12]; at 100.0 µM 97% | [14]; at 100.0 µM 93%
